High-throughput results from PubChem BioAssay.
The full list was thinned out, with hits kept by preference.
ERK EGF block – qHTS Assay for Inhibitors of the ERK Signaling Pathway using a Homogeneous Screening Assay; Stimulation with EGF | actives 0.41% (n = 130,000) | HEK293-V1b, EGF-stimulated phospho-ERK AlphaScreen | Potency, µM (top dose mostly 11.5 µM), most hits filed as inhibitors; active = well fitted inhibition curve with a large enough effect; also: nearly all actives have a fitted effect of over 55% in size
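HEK293 cells stably expressing V1b receptor, serum-reduced (1% FBS) overnight, got compound for 30 min at 37C, then 25 nM EGF for 5 min. Lysate phospho-ERK read by AlphaScreen SureFire; AC50 from Hill fits.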
Each line names hits and unclear results; the compound was inactive in the other large screens.

CN1CCN(CC(=O)NN2CC(=O)N(c3ccc(F)cc3)CC2=O)CC1	none
Cc1[nH]c2ccccc2c1/C=N/Nc1ccccc1[N+](=O)[O-]	ERK EGF block 25.1µM
O=[N+]([O-])c1ccc(N2CCN(c3ccccc3O)CC2)c(Cl)c1	none
N#C/C(C(N)=O)=c1/ccc2c(c1)N1C3=C(CCCC3)CC3CCCCC31N=2 (configuration not stated)	ERK EGF block 7.9µM
CC(C)[C@@H](CC(=O)N[C@@H]1CCNC[C@H]1C(=O)N[C@H](CC(=O)N[C@@H](CCC(=O)O)CC(=O)O)Cc1c[nH]c2ccccc12)NC(=O)C[C@H](Cc1c[nH]c2ccccc12)NC(=O)[C@@H]1CNCC[C@H]1N	none
C=CC(=O)N1C(=O)c2ccccc2S1(=O)=O	none
Cc1ccc(C(=O)NC(=S)/C=C2\N(C)c3ccccc3C2(C)C)cc1	ERK EGF block 25.1µM
Cc1nnc(C)c2c(C)n(-c3ccc4ncccc4c3)c(C)c12	none
Cc1cc2ccccn2c1C(=O)c1ccc([N+](=O)[O-])o1	ERK EGF block 17.8µM
O=[N+]([O-])c1cc(S(=O)(=O)Nc2ccccc2)ccc1N1CCN(c2ccccc2)CC1	none
CCCCC[C@H](O)/C=C/C=C\C/C=C\C=C\[C@@H](O)CCCC(=O)O	none
Nc1nc(SCc2ccc([N+](=O)[O-])cc2)c2ncn([C@@H]3O[C@H](CO)[C@H](O)[C@H]3O)c2n1	none
O=C1Nc2ccc(Br)cc2/C1=C/C(=O)c1ccc2c(c1)OCO2	ERK EGF block 32µM
O=C(O)c1ccc(/C=N/N2CCN(Cc3ccc(Cl)cc3)CC2)cc1	none
COc1ccc2sc(/C=C/c3ccccc3O)[n+](C)c2c1	none
CCOC(=O)c1cc(N)cc([N+](=O)[O-])c1	none
Nc1nn(-c2ccccc2)c(N)c1N=Nc1ccc2c(c1)OCO2	none
C/C(=C\C[Si](C)(C)C)CCC=O	none
CCC(C)NC(=O)C1CCCN1S(=O)(=O)c1ccc(Cl)cc1 (configuration not stated)	none
COc1ccc(/C=C(\C#N)c2cc(OC)c(OC)cc2[N+](=O)[O-])cc1	none
CN(C(=O)c1ccccc1C(=O)OCC(=O)NC(=O)NC(C)(C)C)C1CCCCC1	none
CC(C)(C)OC(=O)C1=NOC2(C=CC(=O)C=C2)C1	none
COc1ccc(CCN2C(=O)CC(NNC(=O)c3ccccc3Br)C2=O)cc1 (configuration not stated)	none
COc1ccc(Nc2c(-c3ccc(C)cc3)nc3cnccn23)cc1	none
COc1ccc(C(=O)Nc2c(-c3cccs3)c(=O)c3ccccc3n2C)cc1	ERK EGF block 5.62µM
C=C1C(=O)OC2CC1C(OC(C)=O)CC(C)=CCCC(C)=CCC[C@@]2(C)O (some centres not stated)	none
O=C(O)C(O)C(O)C(O)C(O)C(=O)O (configuration not stated)	none
CC(=O)Nc1cccc(-c2csc(Nc3ccc(Cl)cn3)n2)c1	ERK EGF block 28.2µM
CC(=O)C[C@H](c1ccc([N+](=O)[O-])cc1)c1c(O)c2ccccc2oc1=O	none
C=C1CC[C@H](O)C/C1=C/C=C1\CCC[C@]2(C)[C@H]1CC[C@H]2[C@@H](C)/C=C\[C@@H](C)C(C)C	none
CCC(C(=O)O)C1CCC(C)C(C(C)C(O)C(C)C(=O)C(CC)C2OC3(C=CC(O)[C@@]4(CC[C@](C)(C5CC[C@@](O)(CC)C(C)O5)O4)O3)C(C)CC2C)O1 (some centres not stated)	none
O=C1CCCC2[C@@H]3CCC[N@+]4([O-])CCC[C@H](CN12)C34 (some centres not stated)	none
COc1cc(C(CCN2CCOCC2)c2c(OC)cc(OC)c3c2OC(=O)CC3c2ccc(N(C)C)cc2)cc(OC)c1OC (configuration not stated)	none
COc1ccccc1CN1CCC2(CC1)CCN(C(=O)c1csnn1)CC2	none
CN1/C(=C\C(=O)c2cccnc2)C(C)(C)c2ccccc21	none
C/C=C/c1ccc(OC(C)[C@@H](O)c2ccc(O)c(OC)c2)c(OC)c1 (some centres not stated)	none
O=C(CN1CCc2ccccc21)NN1CC(=O)N(c2ccc(Cl)cc2)CC1=O	ERK EGF block 18µM
Cc1cc([N+](=O)[O-])ccc1N=Nc1c(N)[nH]n(-c2ccccc2)c1=O	none
CN1CCN(c2ncc3nc(-c4ccc(Cl)cc4)c(=O)n(CCC#N)c3n2)CC1	none
CC(O)[C@@H](O)[C@H]1CNc2nc(N)[nH]c(=O)c2N1 (some centres not stated)	none
CN(C=[N+](C)C)c1cccc2c1C(=O)c1ccccc1C2=O	ERK EGF block 17.8µM
COc1ccc(C2CC(=O)Oc3c(C(CCN4CCN(c5ccccc5)CC4)c4ccc(N(C)C)cc4)c(OC)cc(OC)c32)cc1 (configuration not stated)	ERK EGF block 15.8µM
Cc1[nH]c2ccccc2c1/C=N/NC(=S)NC(C)C	none
CCOc1ccc(-c2csc(/C(C#N)=C\c3ccc(O)c([N+](=O)[O-])c3)n2)cc1	ERK EGF block 13µM
CN(C)c1ccc(N=Nc2ccccc2C(=O)OCC(=O)NCC2CCCCC2)cc1	ERK EGF block 12.6µM
COc1ccc2nc3ccccc3nc2c1N	ERK EGF block 28.2µM
C=CCC(O)c1ccccc1 (configuration not stated)	none
Cc1nnc(SCC(=O)c2ccccc2F)n1Cc1ccccc1	none
c1ccc2c(c1)CC(N1CCN(c3cccc4c3OCCO4)CC1)C2	none
COc1ccc(CNc2nc(-c3ccccc3OC)nc3ccccc23)c(OC)c1	none
CC1CC[C@]2(CO)CC[C@]3(C)C(=CCC4[C@@]5(C)CCC(O)C(C)(C)C5CC[C@@]43C)C2C1C (some centres not stated)	none
N/C(Cc1ccccc1Sc1ccccc1)=N\O	none
CCNc1ncc2nc(-c3ccccc3)c(=O)n(C3CC3)c2n1	none
c1ccc(-c2nc(-c3ccccc3)c(NC3CCCCC3)o2)cc1	none
COc1ccc(-c2nc(CN3CCN(c4cc(C)nc(C)c4)CC3)c(C)o2)c2ccccc12	none
Cc1cnc(C)c(N2CCN(Cc3nc(-c4ccc(C)o4)oc3C)CC2)n1	none
CCc1cccc2c(-c3ccccc3)c3c(nc12)OCC3	none
COc1cccc(CS(=O)(=O)c2nnnn2-c2ccccc2)c1	none
NC(=O)c1ccc(N=Nc2c(-c3ccccc3)[nH]n(-c3ccccc3)c2=O)cc1	none
COc1cc(/C=N/Nc2ccccc2[N+](=O)[O-])ccc1OC(=O)c1ccccc1F	none
C=C1CC[C@H](O)C/C1=C/C=C1\CCC[C@]2(C)[C@H]1CC[C@H]2[C@@H](C)CCCC(C)C	none
COc1cc2c(cc1NC(=O)c1ccc(C)c([N+](=O)[O-])c1)oc1ccccc12	none
